Source: PubChem BioAssay (NCI)
Compounds without any hit were thinned out: in the full panel of roughly 79,000, 15% have a hit. Active and inactive are the calls of the source. Rule as the data show it: active = growth inhibition above about 70%; inactive = the rest.

What was measured:
[1] = NCI Yeast Anticancer Drug Screen. Data for the rad52 strain (AID 147);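 also: 0% = growth of vehicle-treated control cultures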; conditions: S. cerevisiae rad52 mutant growth inhibition, hits give high values
In short: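 Yeast strain carrying a DNA damage repair alteration was exposed to test compounds. Growth inhibition was measured relative to vehicle-treated controls.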

[2] = NCI Yeast Anticancer Drug Screen. Data for the wt1 strain (AID 149);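 also: 0% = growth of vehicle-treated wt1 cultures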; conditions: S. cerevisiae wt1 strain (SPY 50644) growth inhibition, hits give high values
In short: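 Measured: growth of wt1 yeast under compound versus vehicle treatment, reported as inhibition.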

[3] = NCI Yeast Anticancer Drug Screen. Data for the rad50EPP+ strain (AID 151);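 also: 0% = growth of vehicle-treated control cultures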; conditions: S. cerevisiae rad50 mutant strain, hits give high values
In short: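 Yeast strain carrying rad50 alteration (rad50EPP+) exposed to compounds; growth inhibition measured relative to vehicle-treated controls.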

[4] = NCI Yeast Anticancer Drug Screen. Data for the mgt1 strain (AID 153); conditions: S. cerevisiae mgt1 mutant growth inhibition, hits give high values
In short: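 Yeast mgt1 strain (DNA repair/cell-cycle alteration panel) exposed to compounds; growth inhibition measured relative to vehicle-treated controls.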

[5] = NCI Yeast Anticancer Drug Screen. Data for the rad50 strain (AID 155);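 also: 0% = growth of vehicle-only cultures of the same strain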; conditions: S. cerevisiae rad50 strain growth inhibition, hits give high values
In short: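 Growth of the mutant yeast was measured after compound exposure and referenced to vehicle-treated cultures.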

[6] = NCI Yeast Anticancer Drug Screen. Data for the mec2-1 strain (AID 157); conditions: S. cerevisiae mec2-1 strain, hits give high values
In short: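 mec2-1 yeast strain, carrying an alteration in DNA damage repair or cell cycle control, was exposed to compounds; growth inhibition was measured relative to vehicle-treated controls.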

[7] = NCI Yeast Anticancer Drug Screen. Data for the rad14 strain (AID 159);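 also: 0% = growth of vehicle-treated control cultures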; conditions: S. cerevisiae rad14 strain growth inhibition, hits give high values
In short: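 Here, inhibition of yeast growth was measured after compound exposure, using a strain with a genetic defect in DNA damage repair and vehicle-treated cultures as the reference.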

[8] = NCI Yeast Anticancer Drug Screen. Data for the sgs1 mgt1 strain (AID 161);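 also: 0% = growth of cultures given vehicle only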; conditions: S. cerevisiae sgs1 mgt1 strain, hits give high values
In short: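 Growth of a repair-deficient yeast mutant was monitored after compound treatment and expressed as inhibition relative to vehicle-treated cultures.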

[9] = NCI Yeast Anticancer Drug Screen. Data for the CLN2oe strain (AID 163);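 also: 0% = growth of vehicle-only control cultures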; conditions: S. cerevisiae CLN2oe strain, hits give high values
In short: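 Yeast cells carrying a defined cell-cycle control alteration were exposed to test compounds. Growth inhibition was scored against vehicle-treated control cultures.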

[10] = NCI Yeast Anticancer Drug Screen. Data for the cln2 rad14 strain (AID 165);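 also: 0% = growth equal to vehicle treated cultures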; conditions: S. cerevisiae cln2 rad14 strain, hits give high values
In short: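 Yeast carrying cln2 and rad14 alterations (cell cycle control and DNA damage repair) were exposed to compounds. Growth inhibition was measured against vehicle-treated controls.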

[11] = NCI Yeast Anticancer Drug Screen. Data for the bub3 strain (AID 167); conditions: S. cerevisiae bub3 mutant strain, hits give high values
In short: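 Whole-cell yeast assay. The mutant strain was incubated with compounds, and growth inhibition was determined by comparison with vehicle-treated cells.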

[12] = NCI Yeast Anticancer Drug Screen. Data for the wt2 strain (AID 169);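 also: 0% = growth of vehicle-treated yeast cultures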; conditions: S. cerevisiae wt2 strain growth inhibition, hits give high values
In short: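 Yeast cells were exposed to test compounds, and growth inhibition was measured relative to vehicle-treated controls.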

[13] = NCI Yeast Anticancer Drug Screen. Data for the mlh1 strain (AID 171);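 also: 0% = growth of vehicle-treated control cultures of the same strain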; conditions: S. cerevisiae mlh1 strain growth inhibition, hits give high values
In short: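 Yeast carrying a defined genetic alteration in DNA damage repair or cell cycle control were exposed to test compounds. Growth inhibition was measured relative to vehicle-treated controls.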

[14] = NCI Yeast Anticancer Drug Screen. Data for the sgs1 strain (AID 173);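 also: 0% = growth of vehicle-only control cultures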; conditions: S. cerevisiae sgs1 mutant, hits give high values
In short: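 Yeast mutant strains carrying defined defects in DNA damage repair or cell cycle control were exposed to test compounds. Growth inhibition was scored against vehicle-treated controls.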

[15] = NCI Yeast Anticancer Drug Screen. Data for the mlh1 rad18 strain (AID 175); conditions: S. cerevisiae mlh1 rad18 strain growth inhibition, hits give high values
In short: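 Growth inhibition of the yeast strain was measured after compound exposure and expressed relative to vehicle-treated controls. The strain carries defined defects in DNA damage repair.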

[16] = NCI Yeast Anticancer Drug Screen. Data for the rad18 strain (AID 177); conditions: S. cerevisiae rad18 mutant growth inhibition, hits give high values
In short: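 Yeast carrying a defined DNA damage repair alteration were exposed to compounds. Growth inhibition was expressed relative to vehicle-treated controls.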

[17] = at 5.0 µM (retest, dose inferred, filed as 0.5)
[18] = at 50.0 µM (retest, dose inferred, filed as 5.0)

Measured: growth inhibition

COc1ccc(C2CC(C)(N3CCCC3)Oc3cc4c(cc32)OCO4)cc1 (stereo not drawn)
active: [1]; at 100.0 µM 94% | [4]; at 100.0 µM 85% | [5]; at 100.0 µM 92% | [11]; [18] 74% | [11]; at 100.0 µM 87% | [12]; at 100.0 µM 92% | [13]; at 100.0 µM 83% | [14]; at 100.0 µM 83% | [15]; [18] 75% | [15]; at 50.0 µM 76.7% | [16]; at 100.0 µM 77%
inactive: [1]; at 1.2 µM 4% | [1]; at 3.7 µM 5% | [1]; at 11.0 µM 4% | [1]; at 33.0 µM 32% | [2]; at 1.2 µM -3% | [2]; at 3.7 µM -3% | [2]; at 11.0 µM -5% | [2]; at 33.0 µM -9% | [2]; at 100.0 µM 11% | [3]; at 1.2 µM 4% | [3]; at 3.7 µM 4% | [3]; at 11.0 µM 3% | [3]; at 33.0 µM 9% | [3]; at 100.0 µM -3% | [4]; at 1.2 µM -1% | [4]; at 3.7 µM -1% | [4]; at 11.0 µM -3% | [4]; at 33.0 µM -5% | [5]; at 1.2 µM 5% | [5]; at 3.7 µM 1% | [5]; [17] -7% | [5]; at 11.0 µM 0% | [5]; at 33.0 µM 37% | [5]; [18] 25% | [5]; at 50.0 µM 64.5% | [6]; at 1.2 µM -1% | [6]; at 3.7 µM -1% | [6]; [17] 11% | [6]; at 11.0 µM -4% | [6]; at 33.0 µM 1% | [6]; [18] 9% | [6]; at 50.0 µM 9.8% | [6]; at 100.0 µM 36% | [7]; at 1.2 µM 0% | [7]; at 3.7 µM 0% | [7]; at 11.0 µM -1% | [7]; at 33.0 µM 9% | [7]; at 100.0 µM 67% | [8]; [17] -6% | [8]; [18] 47% | [8]; at 50.0 µM 61.5% | [9]; at 1.2 µM 2% | [9]; at 3.7 µM -1% | [9]; at 11.0 µM -6% | [9]; at 33.0 µM 6% | [9]; at 100.0 µM 68% | [10]; [17] 8% | [10]; [18] 34% | [10]; at 50.0 µM 19.4% | [11]; at 1.2 µM 1% | [11]; at 3.7 µM 5% | [11]; [17] 22% | [11]; at 11.0 µM -21% | [11]; at 33.0 µM 22% | [11]; at 50.0 µM 41.4% | [12]; at 1.2 µM -7% | [12]; at 3.7 µM -1% | [12]; at 11.0 µM -13% | [12]; at 33.0 µM 6% | [13]; at 1.2 µM 3% | [13]; at 3.7 µM -1% | [13]; at 11.0 µM -4% | [13]; at 33.0 µM 13% | [14]; at 1.2 µM -4% | [14]; at 3.7 µM 9% | [14]; at 11.0 µM -18% | [14]; at 33.0 µM 17% | [15]; [17] 2% | [16]; at 1.2 µM 5% | [16]; at 3.7 µM 7% | [16]; at 11.0 µM 12% | [16]; at 33.0 µM 35%
